Assay results from PubChem BioAssay (NCATS).
Inconclusive results are not listed. This is one part of the list. Where a call stands in place of a potency, no number is given. Active and inactive are the calls of the source. The call rests on the fitted dose curve; in most records, active means well fitted curve in the direction sought with a large enough effect; inconclusive means small, poorly fitted or top-dose-only effect, or another doubt; inactive means no such curve, though single readings can be large; an effect the other way counts as inactive or inconclusive.

How the values were obtained:
[1] = biological target: Tumor susceptibility gene 101 protein (Homo sapiens) (UniProt Q99816); assay: qHTS Assay for Iinhibitors of HIV-1 Budding by Blocking the Interaction of PTAP/TSG101: Hit Validation (AID 651600); details: PTAP peptide/TSG101 UEV interaction, biochemical assay; series mostly up to 57.5 µM; further: nearly all actives have a fitted effect of over 70% in size; further: potency means the concentration at half of the fitted maximal effect
Chain of Tumor susceptibility gene 101 protein (Homo sapiens) (Q99816 whole entry, looked up, the tested form may be a part): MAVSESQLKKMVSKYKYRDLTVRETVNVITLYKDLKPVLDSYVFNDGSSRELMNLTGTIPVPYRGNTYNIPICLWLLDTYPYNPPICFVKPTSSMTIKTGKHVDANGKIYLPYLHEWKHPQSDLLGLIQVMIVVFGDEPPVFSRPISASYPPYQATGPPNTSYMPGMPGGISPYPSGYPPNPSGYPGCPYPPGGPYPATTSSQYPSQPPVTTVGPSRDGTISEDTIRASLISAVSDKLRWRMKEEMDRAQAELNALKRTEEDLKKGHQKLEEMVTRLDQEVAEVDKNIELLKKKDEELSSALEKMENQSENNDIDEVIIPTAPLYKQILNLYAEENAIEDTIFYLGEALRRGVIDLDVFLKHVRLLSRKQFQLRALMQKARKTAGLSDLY
Summary of the method: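 Tsg101 binding domain 10 uM + FITC-PTAP peptide 50 nM (final), 10 mM HEPES pH 7.5/0.15 M NaCl/0.01% Tween 20/3 mM EDTA/0.1 mM TCEP; 20 min RT; FP read, FITC filters.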

[2] = biological target: DNA polymerase iota (Homo sapiens) (UniProt Q9UNA4); assay: qHTS for Inhibitors of Polymerase Iota: Confirmatory Assay for Cherry-picked Compounds (AID 720496); details: Pol iota primer extension, TAMRA/BHQ fluorescence; further: potency means the concentration at half of the fitted maximal effect
Chain of DNA polymerase iota (Homo sapiens) (Q9UNA4 whole entry, looked up): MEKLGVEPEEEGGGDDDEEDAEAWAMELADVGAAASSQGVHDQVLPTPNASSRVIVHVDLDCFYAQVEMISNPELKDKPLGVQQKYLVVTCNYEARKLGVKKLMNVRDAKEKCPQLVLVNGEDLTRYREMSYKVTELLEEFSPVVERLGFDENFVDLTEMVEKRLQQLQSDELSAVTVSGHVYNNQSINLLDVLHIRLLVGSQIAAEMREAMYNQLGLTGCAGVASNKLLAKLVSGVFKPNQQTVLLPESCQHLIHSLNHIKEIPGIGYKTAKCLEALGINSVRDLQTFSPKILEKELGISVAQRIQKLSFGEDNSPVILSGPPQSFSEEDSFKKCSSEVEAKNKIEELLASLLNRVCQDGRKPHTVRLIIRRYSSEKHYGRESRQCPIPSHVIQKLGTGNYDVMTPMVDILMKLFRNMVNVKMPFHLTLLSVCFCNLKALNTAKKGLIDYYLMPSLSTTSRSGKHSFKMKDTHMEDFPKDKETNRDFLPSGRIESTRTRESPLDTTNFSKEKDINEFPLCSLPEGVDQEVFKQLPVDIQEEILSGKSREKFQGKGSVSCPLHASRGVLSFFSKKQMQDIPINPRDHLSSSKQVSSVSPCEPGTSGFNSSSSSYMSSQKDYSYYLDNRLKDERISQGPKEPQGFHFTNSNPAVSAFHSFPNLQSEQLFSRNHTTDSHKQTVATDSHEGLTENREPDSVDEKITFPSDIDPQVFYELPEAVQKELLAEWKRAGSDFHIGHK
Summary of the method: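 Recombinant human Pol iota (10 nM) was preincubated with compound for 15 min at room temperature, then 50 nM final primer/template substrate was added; the substrate carried a TAMRA-labeled reporter strand and a BHQ-2-quenched template. Fluorescence was read at 0 and 10 min.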

[3] = biological target: Bifunctional 3'-5' exonuclease/ATP-dependent helicase WRN (Homo sapiens) (UniProt Q14191); assay: qHTS for Inhibitors of WRN Helicase: Confirmatory Assay for Cherry-picked Compounds. (AID 720497); details: WRN helicase DNA unwinding, fluorescence kinetic; series mostly up to 57.1 µM; further: nearly all actives have a fitted effect of over 65% in size
Summary of the method: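 Kinetic fluorescence unwinding readout (525/598 nm) of a forked duplex oligonucleotide substrate, 100 nM, with 2 mM ATP and 20 nM WRN. Compounds were added 15 min before substrate at room temperature. Activity was scaled between uninhibited enzyme and buffer-only controls.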

[4] = qHTS for Inhibitors of WRN Helicase: Thiazole Orange DNA Binding Counterscreen (AID 720499); details: thiazole orange DNA binding displacement, fluorescence; series mostly up to 57.1 µM;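 further: drop in dye fluorescence marks compound binding to DNA; nearly all actives have a fitted effect of over 60% in size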
Summary of the method: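 DNA-intercalating dye assay: pintool-added compounds meet 50 nM DNA pre-stained with 100 nM ThO; 15 min at RT; fluorescence 480/530 nm. Inactivity is desired.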

[5] = biological target: DNA polymerase eta (Homo sapiens) (UniProt Q9Y253); assay: qHTS for Inhibitors of Polymerase Eta: Confirmatory Assay for Cherry-picked Compounds (AID 720502); details: Pol eta primer extension, TAMRA/BHQ fluorescence, 10 min; further: potency means the concentration at half of the fitted maximal effect
Chain of DNA polymerase eta (Homo sapiens) (Q9Y253 whole entry, looked up): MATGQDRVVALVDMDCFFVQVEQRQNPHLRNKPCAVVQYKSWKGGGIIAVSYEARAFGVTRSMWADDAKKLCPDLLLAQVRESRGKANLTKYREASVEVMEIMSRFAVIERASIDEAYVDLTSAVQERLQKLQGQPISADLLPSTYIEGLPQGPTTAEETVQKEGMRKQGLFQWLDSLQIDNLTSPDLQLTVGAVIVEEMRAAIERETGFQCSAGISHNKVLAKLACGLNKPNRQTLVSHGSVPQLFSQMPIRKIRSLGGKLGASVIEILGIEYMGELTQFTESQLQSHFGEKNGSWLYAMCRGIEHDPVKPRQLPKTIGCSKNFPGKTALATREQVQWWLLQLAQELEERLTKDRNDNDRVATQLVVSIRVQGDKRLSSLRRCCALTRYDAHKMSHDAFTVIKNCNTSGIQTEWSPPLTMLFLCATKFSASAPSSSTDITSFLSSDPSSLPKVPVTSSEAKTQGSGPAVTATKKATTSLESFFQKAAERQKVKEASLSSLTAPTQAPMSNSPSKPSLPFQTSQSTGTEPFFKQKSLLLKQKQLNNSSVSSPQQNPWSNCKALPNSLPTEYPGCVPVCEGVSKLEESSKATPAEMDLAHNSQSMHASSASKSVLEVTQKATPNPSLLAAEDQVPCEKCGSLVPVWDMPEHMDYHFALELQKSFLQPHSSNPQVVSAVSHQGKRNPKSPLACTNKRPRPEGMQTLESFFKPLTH
Summary of the method: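 10 nM Pol eta + cpd, 15 min RT; start w/ 50 nM final primer/TAMRA-reporter/BHQ-2-template substrate; kinetic read 0 and 10 min, ex 525/em 598 nm. Buffer-only wells = negative control.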

[6] = biological target: Luciferin 4-monooxygenase (Photinus pyralis) (UniProt P08659); assay: qHTS screen for small molecules that inhibit ELG1-dependent DNA repair: Hit Confirmation in Biochemical Luciferin Assay (AID 624253); details: purified firefly luciferase, luminescence counter-screen; series mostly up to 57.5 µM; further: potency means the concentration at half of the fitted maximal effect
Chain of Luciferin 4-monooxygenase (Photinus pyralis) (P08659 whole entry, looked up): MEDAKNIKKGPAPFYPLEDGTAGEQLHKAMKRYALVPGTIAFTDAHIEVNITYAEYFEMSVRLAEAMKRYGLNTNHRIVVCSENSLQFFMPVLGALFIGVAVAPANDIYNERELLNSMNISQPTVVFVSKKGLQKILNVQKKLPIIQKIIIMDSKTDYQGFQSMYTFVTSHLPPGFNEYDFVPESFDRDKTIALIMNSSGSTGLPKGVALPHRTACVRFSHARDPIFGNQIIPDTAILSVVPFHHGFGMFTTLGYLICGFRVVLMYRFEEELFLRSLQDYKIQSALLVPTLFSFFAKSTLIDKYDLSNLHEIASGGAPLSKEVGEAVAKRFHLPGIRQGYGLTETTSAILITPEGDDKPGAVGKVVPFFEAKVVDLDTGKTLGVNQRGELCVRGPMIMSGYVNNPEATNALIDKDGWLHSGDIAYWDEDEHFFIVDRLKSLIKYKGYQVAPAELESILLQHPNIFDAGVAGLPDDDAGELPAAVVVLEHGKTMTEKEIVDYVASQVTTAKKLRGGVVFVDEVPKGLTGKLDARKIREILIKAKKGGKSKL
Summary of the method: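 Counter-screen against purified firefly luciferase: substrate reagent dispensed first, then compound or DMSO by pintool, then luciferase enzyme added. Luminescence read on a CCD-based imager.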

[7] = biological target: ATPase family AAA domain-containing protein 5 (Homo sapiens) (UniProt Q96QE3); assay: HTS assay for small molecules that inhibit ELG1-dependent DNA repair in human embryonic kidney (HEK293T) cells expressing luciferase-tagged ELG1: Hit Confirmation (AID 624248); details: HEK293T ELG1-luciferase levels, luminescence, cells co-treated with 5-fluorouridine; series mostly up to 46.1 µM; further: nearly all actives have a fitted effect of over 55% in size; further: potency means the concentration at half of the fitted maximal effect
Chain of ATPase family AAA domain-containing protein 5 (Homo sapiens) (Q96QE3 whole entry, looked up, the tested form may be a part): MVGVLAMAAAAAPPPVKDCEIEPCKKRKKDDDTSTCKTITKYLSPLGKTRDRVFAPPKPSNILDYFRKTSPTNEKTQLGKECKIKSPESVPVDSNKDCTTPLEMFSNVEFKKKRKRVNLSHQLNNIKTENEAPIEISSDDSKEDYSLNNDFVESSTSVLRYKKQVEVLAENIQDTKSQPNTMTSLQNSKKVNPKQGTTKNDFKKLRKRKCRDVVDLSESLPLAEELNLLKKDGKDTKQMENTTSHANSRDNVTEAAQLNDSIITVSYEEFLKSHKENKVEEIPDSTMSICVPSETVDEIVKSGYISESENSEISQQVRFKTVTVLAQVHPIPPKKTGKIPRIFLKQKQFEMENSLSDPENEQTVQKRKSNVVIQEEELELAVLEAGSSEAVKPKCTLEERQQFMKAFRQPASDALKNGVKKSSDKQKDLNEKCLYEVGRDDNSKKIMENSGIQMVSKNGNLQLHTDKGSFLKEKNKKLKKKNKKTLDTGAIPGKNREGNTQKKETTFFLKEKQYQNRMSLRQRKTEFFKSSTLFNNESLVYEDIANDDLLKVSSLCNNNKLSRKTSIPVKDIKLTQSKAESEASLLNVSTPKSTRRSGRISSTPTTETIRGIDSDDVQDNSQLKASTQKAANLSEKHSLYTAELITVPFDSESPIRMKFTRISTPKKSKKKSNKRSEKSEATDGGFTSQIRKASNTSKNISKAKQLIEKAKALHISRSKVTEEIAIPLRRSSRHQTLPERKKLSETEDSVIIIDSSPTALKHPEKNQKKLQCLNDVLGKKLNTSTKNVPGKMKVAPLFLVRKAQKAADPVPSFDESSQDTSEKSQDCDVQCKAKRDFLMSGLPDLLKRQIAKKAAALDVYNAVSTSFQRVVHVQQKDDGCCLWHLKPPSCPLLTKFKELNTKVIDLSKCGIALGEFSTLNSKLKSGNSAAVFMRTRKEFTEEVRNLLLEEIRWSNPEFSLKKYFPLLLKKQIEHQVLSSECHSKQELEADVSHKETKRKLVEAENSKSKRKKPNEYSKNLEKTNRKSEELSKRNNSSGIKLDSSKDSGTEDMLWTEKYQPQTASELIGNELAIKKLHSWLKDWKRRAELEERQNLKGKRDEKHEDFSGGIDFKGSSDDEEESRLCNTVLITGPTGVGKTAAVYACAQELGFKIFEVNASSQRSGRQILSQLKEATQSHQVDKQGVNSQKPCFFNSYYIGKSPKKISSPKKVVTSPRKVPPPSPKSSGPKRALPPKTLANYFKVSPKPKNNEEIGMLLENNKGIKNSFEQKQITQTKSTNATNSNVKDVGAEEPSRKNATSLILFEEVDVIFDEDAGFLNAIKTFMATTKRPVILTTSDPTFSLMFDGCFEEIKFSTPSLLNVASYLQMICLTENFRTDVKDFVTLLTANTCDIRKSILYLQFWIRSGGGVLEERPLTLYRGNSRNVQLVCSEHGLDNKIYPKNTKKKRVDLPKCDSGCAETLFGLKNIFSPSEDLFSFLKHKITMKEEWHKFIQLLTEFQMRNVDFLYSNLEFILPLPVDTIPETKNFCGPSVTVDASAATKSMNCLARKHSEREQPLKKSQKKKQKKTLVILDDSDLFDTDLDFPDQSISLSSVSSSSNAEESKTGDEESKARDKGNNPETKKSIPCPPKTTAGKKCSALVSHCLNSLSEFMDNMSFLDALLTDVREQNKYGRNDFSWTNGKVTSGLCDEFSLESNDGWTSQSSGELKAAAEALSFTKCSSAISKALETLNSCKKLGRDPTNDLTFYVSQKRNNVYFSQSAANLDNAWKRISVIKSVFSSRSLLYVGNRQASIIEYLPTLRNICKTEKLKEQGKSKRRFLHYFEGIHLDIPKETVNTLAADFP
Summary of the method: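 Cells (2,000/well) received 5-Fluorouridine plus pin-transferred compound or DMSO and were incubated 16 hr at 37 °C, 5% CO2. Luciferase activity was read by ONE-Glo luminescence after 30 min at room temperature; inhibitors suppress the signal.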

[8] = qHTS screen for small molecules that inhibit ELG1-dependent DNA repair: Hit Confirmation with MMS Viability (AID 624251); details: Cell viability with MMS; series mostly up to 46.1 µM; further: nearly all actives have a fitted effect of over 60% in size; further: potency means the concentration at half of the fitted maximal effect
Summary of the method: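 ELG1-luc HEK293T cells were plated, then about 5 h later received compounds by pin transfer plus MMS at 10 µM final. Viability was read by CellTiter-Glo luminescence after 16 h.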

[9] = biological target: Luciferin 4-monooxygenase (Photinus pyralis) (UniProt P08659); assay: Biochemical firefly luciferase enzyme assay for NPC (AID 624030);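 further: purified P. pyralis luciferase at 10 nM with luciferin and ATP substrate; nearly all actives have a fitted effect of over 70% in size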; details: purified P. pyralis luciferase, luminescence, 5 min; series mostly up to 58.6 µM
Summary of the method: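 Counter-screen for direct inhibition of the luciferase enzyme by approved-drug library compounds, run at 10 nM enzyme in 50 mM Tris acetate (final). Luminescence was read within 5 min of enzyme-buffer addition and normalized to PTC124 versus DMSO (0%).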

[10] = biological target: Cytochrome P450 3A4 (Homo sapiens) (UniProt P08684); assay: qHTS Assay for Activators of Cytochrome P450 3A4 (AID 885); details: recombinant CYP3A4, Luciferin-PPXE luminescence, 60 min; series mostly up to 57.1 µM; further: nearly all actives have a fitted effect of over 65% in size
Chain of Cytochrome P450 3A4 (Homo sapiens) (P08684 whole entry, looked up): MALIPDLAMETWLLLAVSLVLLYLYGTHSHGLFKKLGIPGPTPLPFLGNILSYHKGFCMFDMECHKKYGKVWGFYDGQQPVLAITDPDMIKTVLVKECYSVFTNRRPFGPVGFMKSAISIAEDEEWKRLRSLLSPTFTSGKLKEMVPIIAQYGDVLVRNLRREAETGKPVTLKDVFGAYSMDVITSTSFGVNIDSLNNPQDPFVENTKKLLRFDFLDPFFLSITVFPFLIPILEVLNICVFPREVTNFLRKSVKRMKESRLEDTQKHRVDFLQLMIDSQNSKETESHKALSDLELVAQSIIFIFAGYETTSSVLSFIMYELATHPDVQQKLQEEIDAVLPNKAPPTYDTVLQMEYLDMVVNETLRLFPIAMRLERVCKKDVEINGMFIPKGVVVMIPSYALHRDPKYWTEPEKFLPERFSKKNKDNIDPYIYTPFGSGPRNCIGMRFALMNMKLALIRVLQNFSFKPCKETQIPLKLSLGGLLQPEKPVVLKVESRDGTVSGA
Summary of the method: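 20nM CYP3A4 + 25uM Luciferin-PPXE (=KM), 200mM KPO4; cpd 10 min RT; NADPH regen, 60 min RT; stop w/ detection buffer, 20 min; luminescence. Normalized to 57 uM ketoconazole.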

[11] = Confirmation and Secondary Assay for Modulators of Hemoglobin Beta Chain Splicing at IVS2 654 locus (AID 910); details: HeLa EGFP-654 splicing reporter, GFP fluorescence, 48 h; series mostly up to 46.1 µM;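 further: per-well total GFP intensity by laser scanning cytometry after 2-day treatment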
Summary of the method: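 HeLa cells stably carrying EGFP interrupted by mutant beta-globin IVS2-654 intron (CMV-driven) were treated with compound for 2 days at 37C; corrected splicing was scored as total peak GFP intensity per well (488 nm excitation, 500-520 nm emission).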

[12] = Confirmation and Secondary Assay for Modulators of Hemoglobin Beta Chain Splicing at IVS2 705 locus (AID 930); details: HeLa EGFP-705 splicing reporter, GFP fluorescence, 48 h; series mostly up to 46.1 µM;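 further: HeLa cells stably expressing the EGFP-705 splicing reporter; GFP fluorescence per well restored by corrected splicing of the IVS2-705 intron in EGFP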
Summary of the method: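 Splice-correction reporter: EGFP cDNA split by beta-globin intron 2 bearing the 705 mutation, stably in HeLa. Compound incubation 2 days, 37C; fluorescent objects 5-250 µm summed per well.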

Structure (SMILES): COc1ccc(OC)c(-c2c3cc(O)c(=O)cc-3oc3cc(O)c(O)cc23)c1
- Potency [1]: 32.6 µM (active)

Structure (SMILES): CC(=O)N(C1=C(Cl)C(=O)c2ccccc2C1=O)c1ccc(C(=O)O)cc1
- Potency [2]: 67 µM (active)
- Potency [3]: inactive
- Potency [4]: inactive
- Potency [5]: 26.9 µM (active)

Structure (SMILES): O=C(Nn1c(SCc2ccc([N+](=O)[O-])cc2)nc2ccccc2c1=O)c1ccc(F)cc1
- Potency [6]: 16.4 µM (active)

Structure (SMILES): COc1ccc(-c2nn(-c3ccccc3)cc2/C=C\C(=O)N2CCOCC2)cc1[N+](=O)[O-]
- Potency [7]: 1.41 µM (active)
- Potency [8]: inactive

Structure (SMILES): Cc1ccccc1NC(=O)CSc1nc2ccc(Nc3nc(N4CCOCC4)nc(N4CCOCC4)n3)cc2s1
- Potency [7]: 3.15 µM (active)
- Potency [8]: inactive
- Potency [6]: inactive

Structure (SMILES): CCOC(=O)c1cccc(NC(=O)C2CCN(c3ncnc4c3nc3n4CCCCC3)CC2)c1
- Potency [7]: 3.97 µM (active)
- Potency [8]: inactive

Structure (SMILES): CN(C)c1ccnc2sc3c(=O)n(Cc4ccccc4)cnc3c12
- Potency [7]: 4.45 µM (active)
- Potency [8]: inactive

Structure (SMILES): COc1ccc(NC(=O)c2sc3nc(C)nc(N4CCN(c5ccccn5)CC4)c3c2C)c(OC)c1
- Potency [7]: 3.97 µM (active)
- Potency [8]: inactive
- Potency [6]: inactive

Structure (SMILES): O=C(CO)[C@@H](O)C(O)[C@@H](O)CO (some centres undefined)
- Potency [9]: inactive

Structure (SMILES): COc1ccc(NC(=O)C2CCC(CNc3c(N4CCCCC4)c(=O)c3=O)CC2)c(OC)c1 (centres undefined)
- Potency [8]: inactive
- Potency [6]: inactive

Structure (SMILES): NC(=O)c1sc2nc3c(c(-c4ccccc4)c2c1N)CCC3
- Potency [7]: 1.77 µM (active)
- Potency [8]: inactive

Structure (SMILES): COc1ccccc1C(=O)Nc1ccc(C)c(S(=O)(=O)N2CCCCC2)c1
- Potency [7]: 14.1 µM (active)
- Potency [8]: inactive

Structure (SMILES): COc1ccc(S(=O)(=O)Nc2ccc3oc(C)c(C(C)=O)c3c2)cc1
- Potency [8]: 3.97 µM (active)

Structure (SMILES): CC(=O)c1c(C)n(-c2ccc(C)cc2)c2ccc(O)cc12
- Potency [7]: inactive
- Potency [8]: inactive

Structure (SMILES): Cc1ccc(C)c(S(=O)(=O)N2CCN(c3ncnc4sccc34)CC2)c1
- Potency [7]: 4.99 µM (active)
- Potency [8]: 2.5 µM (active)

Structure (SMILES): Cc1ccc(Nc2nc(N3CCOCC3)nc(N3CCOCC3)n2)cc1Cl
- Potency [7]: 1.99 µM (active)
- Potency [8]: inactive
- Potency [6]: inactive

Structure (SMILES): Cn1c(=O)c(Nc2ccc(Cl)cc2)c2c3c(cccc31)C(=O)c1ccccc1-2
- Potency [1]: 10.3 µM (active)

Structure (SMILES): CC12CCC(C(=O)N3CCN(c4ncccn4)CC3)(c3nc4ccccc4nc31)C2(C)C (centres undefined)
- Potency [7]: 7.91 µM (active)
- Potency [8]: inactive

Structure (SMILES): Cc1cc2oc(=O)cc(CN3CCN(S(=O)(=O)c4cccs4)CC3)c2cc1C(C)C
- Potency [7]: 3.53 µM (active)
- Potency [8]: 22.3 µM (active)

Structure (SMILES): COc1ccc(NS(=O)(=O)c2ccc(Oc3c(C#N)cccc3C#N)cc2)cc1
- Potency [8]: 4.45 µM (active)

Structure (SMILES): CCC(=O)OCC(=O)C1(OC(=O)CC)C(C)CC2C3CCC4=CC(=O)C=CC4(C)C3(Cl)C(O)CC21C (centres undefined)
- Potency [10]: inactive
- outcome [11]: inactive
- outcome [12]: inactive
- Potency [9]: inactive

Structure (SMILES): Cc1ccc(N(Cc2ccc(C(=O)Nc3ccccc3C(=O)NCc3ccco3)cc2)S(C)(=O)=O)cc1C
- Potency [7]: 6.28 µM (active)
- Potency [8]: inactive

Structure (SMILES): Clc1ccc2nc(-c3ccccc3)nc(C(Cl)Cl)c2c1
- Potency [7]: 3.53 µM (active)
- Potency [8]: 3.97 µM (active)

Structure (SMILES): CO/N=C1\C[C@]2(C[C@@H]3C[C@H](C/C=C(/C)C[C@@H](C)/C=C\C=C4\CO[C@@H]5[C@@H](O)C(C)=C[C@@H](C(=O)O3)[C@]45O)O2)O[C@@H](/C(C)=C/C(C)C)[C@H]1C
- Potency [9]: inactive

Structure (SMILES): CS(=O)c1ccc(/C=C2\C=Cc3ccccc32)cc1 (centres undefined)
- Potency [6]: 1.03 µM (active)

Structure (SMILES): COc1ccc(-n2nc(C(=O)Nc3ccc(OC)c(OC)c3)c3c4ccccc4n(C)c3c2=O)cc1
- Potency [1]: inactive

Structure (SMILES): COc1ccc(NC(C)=O)cc1NC(=O)CN1CCN(C2c3ccccc3-c3ccccc32)CC1
- Potency [7]: 2.81 µM (active)
- Potency [8]: inactive
- Potency [6]: inactive

Structure (SMILES): CN(CC1CCCO1)S(=O)(=O)c1ccc(C(=O)Nc2ccc(F)cc2)cc1 (centres undefined)
- Potency [7]: 9.96 µM (active)

Structure (SMILES): COc1ccc(OC)c2cc3ccccc3cc12
- Potency [1]: 32.6 µM (active)

Structure (SMILES): OCCCNc1nccc(-c2cc(Nc3cccc(Cl)c3)ncn2)n1
- Potency [7]: 0.792 µM (active)
- Potency [8]: 2.5 µM (active)

Structure (SMILES): CC(=O)N1CCc2cc(Br)cc(S(=O)(=O)CCC(=O)Nc3c(C)n(C)n(-c4ccccc4)c3=O)c21
- Potency [6]: inactive

Structure (SMILES): COc1ccc(CNc2ncnc3ccccc23)cc1
- Potency [8]: 2.23 µM (active)

Structure (SMILES): O=C(C1CCCN(S(=O)(=O)c2ccccc2)C1)N1CCN(c2ccc(F)cc2)CC1 (centres undefined)
- Potency [8]: 3.97 µM (active)
- Potency [6]: inactive

Structure (SMILES): Cn1cc(/C=C(\C#N)C(=O)Nc2ccccc2O)c2ccccc21
- Potency [1]: inactive

Structure (SMILES): C[N+](C)(C)CCOP(=O)(O)OP(=O)([O-])OCC1OC(n2ccc(N)nc2=O)[C@H](O)[C@@H]1O (some centres undefined)
- Potency [9]: inactive

Structure (SMILES): COc1ccc(CSc2nc(N3CCOCC3)c3c(c2C#N)CC(C)(C)OC3)cc1
- Potency [7]: 0.889 µM (active)
- Potency [8]: inactive
- Potency [6]: inactive

Structure (SMILES): CCOC(=O)C1CCCN(c2nc3ccccc3nc2C(C#N)C(=O)NCc2ccccc2)C1 (centres undefined)
- Potency [1]: inactive

Structure (SMILES): CS(=O)(=O)c1ccc2nc(NC(=O)C3CCCCC3)sc2c1
- Potency [7]: 6.28 µM (active)
- Potency [8]: inactive
